“And” between values parts separate entries of the source, which are not always exact repeats. Equal entries are not always repeated. This is part of a sample that, as a whole, favours compounds with a hit. Of some 83,000 tested, about 20% had one in any assay.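 Testing used 96-well plates and a 48-hour single-concentration exposure. Example: -40 means 40% of the starting cells died.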
How the values were obtained:
Assay in all cases: NCI-60 one-dose screen, 48 h (100 = growth as untreated, 0 = no growth, -100 = all killed)
Conditions in all cases: 10 µM unless noted; active means growth percent below 10; inactive means the rest
SR leukemia = test system: SR leukemia
RPMI-8226 leukemia = test system: RPMI-8226 leukemia
OVCAR-8 ovarian = test system: OVCAR-8 ovarian
OVCAR-5 ovarian = test system: OVCAR-5 ovarian
OVCAR-4 ovarian = test system: OVCAR-4 ovarian
SK-OV-3 ovarian = test system: SK-OV-3 ovarian
IGROV1 ovarian = test system: IGROV1 ovarian
OVCAR-3 ovarian = test system: OVCAR-3 ovarian
HS 578T breast = test system: HS 578T breast
NCI/ADR-RES ovarian = test system: NCI/ADR-RES ovarian
T-47D breast = test system: T-47D breast
BT-549 breast = test system: BT-549 breast
MDA-MB-435 melanoma = test system: MDA-MB-435 melanoma
SW-620 colon = test system: SW-620 colon
MCF7 breast = test system: MCF7 breast
HCT-116 colon = test system: HCT-116 colon
HCC-2998 colon = test system: HCC-2998 colon
KM12 colon = test system: KM12 colon

Measured: growth

CN(Cc1ccccc1)c1nc(Cl)c(C2CC(c3ccc4c(c3)OCO4)=NN2c2cc(Cl)cc(Cl)c2)s1 (stereo unspecified)
inactive: SR leukemia 98.6% | RPMI-8226 leukemia 83.7% | OVCAR-8 ovarian 105% | OVCAR-5 ovarian 106% | OVCAR-4 ovarian 90.1% | SK-OV-3 ovarian 92.9% | IGROV1 ovarian 95.3% | OVCAR-3 ovarian 103% | HS 578T breast 96.5% | NCI/ADR-RES ovarian 104% | T-47D breast 86.1% | BT-549 breast 104% | MDA-MB-435 melanoma 97.2% | SW-620 colon 99.1% | MCF7 breast 78.2% | HCT-116 colon 87% | HCC-2998 colon 106% | KM12 colon 98.5%

Fc1ccccc1-c1cnn2cc(-c3ccccc3)cnc12
inactive: SR leukemia 81.8% | RPMI-8226 leukemia 98% | OVCAR-8 ovarian 94.1% | OVCAR-5 ovarian 109% | OVCAR-4 ovarian 98.5% | SK-OV-3 ovarian 98% | IGROV1 ovarian 88% | OVCAR-3 ovarian 109% | HS 578T breast 93% | NCI/ADR-RES ovarian 95% | T-47D breast 98.1% | BT-549 breast 98.7% | MDA-MB-435 melanoma 75.6% | SW-620 colon 92.2% | MCF7 breast 68.1% | HCT-116 colon 91.3% | HCC-2998 colon 92.8% | KM12 colon 59.3%

CCOC(=O)c1nnn(Cc2cc(=O)oc3c2ccc2ccccc23)c1C
inactive: SR leukemia 97.6% | RPMI-8226 leukemia 103% | OVCAR-8 ovarian 98.1% | OVCAR-5 ovarian 102% | OVCAR-4 ovarian 97.6% | SK-OV-3 ovarian 104% | IGROV1 ovarian 110% | OVCAR-3 ovarian 103% | HS 578T breast 100% | NCI/ADR-RES ovarian 108% | T-47D breast 93.9% | BT-549 breast 108% | MDA-MB-435 melanoma 105% | SW-620 colon 107% | MCF7 breast 92% | HCT-116 colon 89.3% | HCC-2998 colon 106% | KM12 colon 104%

CCOc1ccc(C(=O)Cc2ccccc2)cc1
inactive: SR leukemia 93.4% and 92.3% | RPMI-8226 leukemia 106% and 95% | OVCAR-8 ovarian 109% and 106% | OVCAR-5 ovarian 103% and 109% | OVCAR-4 ovarian 105% and 106% | SK-OV-3 ovarian 121% and 117% | IGROV1 ovarian 116% and 110% | OVCAR-3 ovarian 120% and 125% | HS 578T breast 107% | NCI/ADR-RES ovarian 107% and 104% | T-47D breast 98% and 100% | BT-549 breast 113% and 116% | MDA-MB-435 melanoma 106% and 102% | SW-620 colon 108% and 110% | MCF7 breast 103% and 104% | HCT-116 colon 107% and 110% | HCC-2998 colon 106% and 98.2% | KM12 colon 116% and 110%

Nc1nc2c(s1)CCc1cn(S(=O)(=O)c3ccccc3)cc1-2
inactive: SR leukemia 75.2% and 92.8% | RPMI-8226 leukemia 98.9% and 91.4% | OVCAR-8 ovarian 88.6% and 110% | OVCAR-5 ovarian 102% and 104% | OVCAR-4 ovarian 87.5% | SK-OV-3 ovarian 106% and 109% | IGROV1 ovarian 100% | OVCAR-3 ovarian 96% and 108% | HS 578T breast 86.4% and 107% | NCI/ADR-RES ovarian 91.9% and 103% | T-47D breast 81.6% and 111% | BT-549 breast 84% and 109% | MDA-MB-435 melanoma 91.1% and 107% | SW-620 colon 99.7% and 99.3% | MCF7 breast 93.4% and 94.3% | HCT-116 colon 84.5% and 100% | HCC-2998 colon 111% and 106% | KM12 colon 94.6% and 108%

O=c1oc2c(Br)cc(Br)cc2cc1-c1cc(-c2ccc(-c3cc(-c4cc5cc(Br)cc(Br)c5oc4=O)nc(-c4cc5cc(Br)cc(Br)c5oc4=O)c3)cc2)cc(-c2cc3cc(Br)cc(Br)c3oc2=O)n1
inactive: SR leukemia 92.5% | RPMI-8226 leukemia 102% | OVCAR-8 ovarian 108% | OVCAR-5 ovarian 109% | OVCAR-4 ovarian 113% | SK-OV-3 ovarian 101% | IGROV1 ovarian 106% | OVCAR-3 ovarian 104% | HS 578T breast 90.7% | NCI/ADR-RES ovarian 98.1% | T-47D breast 98.9% | BT-549 breast 112% | MDA-MB-435 melanoma 114% | SW-620 colon 100% | MCF7 breast 98% | HCT-116 colon 99.3% | HCC-2998 colon 102% | KM12 colon 96.1%

COC1=CC(=O)C(OC)=C(O)C1=O
inactive: SR leukemia 107% | RPMI-8226 leukemia 110% | OVCAR-8 ovarian 103% | OVCAR-5 ovarian 95.2% | OVCAR-4 ovarian 90.8% | SK-OV-3 ovarian 91% | IGROV1 ovarian 103% | OVCAR-3 ovarian 105% | HS 578T breast 113% | NCI/ADR-RES ovarian 101% | T-47D breast 89% | BT-549 breast 98.9% | MDA-MB-435 melanoma 101% | SW-620 colon 93.2% | MCF7 breast 91.5% | HCT-116 colon 98.7% | HCC-2998 colon 101% | KM12 colon 102%

— PubChem BioAssay (NCI)
